Laboratory results: PubChem BioAssay AID743279 (National Center for Advancing Translational Sciences (NCATS), 2014)
The whole screen tested about 360,000 compounds, of which about 17,000 (4.7%) were called active. Another 5% or so got no clear call; they are omitted. Cut-off read from the data, not from the text of the source: active = activity change below about -50%; inconclusive = mostly about -30% to -49%; inactive = weaker than that. Only a selection was taken, and actives are over-represented in it overall.

Assay: qHTS for Inhibitors of Inflammasome Signaling: IL-1-beta AlphaLISA Primary Screen
Details: THP-1 LPS/ATP IL-1B secretion, 16 h; at 57.5 µM, stronger effect = lower value
How it was run: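 Secreted IL-1B measured by AlphaLISA bead assay after 16 h compound exposure of THP-1 cells; compounds (final up to 57.5 uM) added 1 h before LPS (250 ng/mL) and ATP (1.25 mM) stimulation; lower signal means less secretion.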
% is set by controls: 0 for no effect and ±100 for the full control effect.

SMILES	activity change
COc1cccc(CNS(=O)(=O)c2ccc3c(c2)N(C(C)=O)CCS3)c1	-9.03% (inactive)
COC(=O)[C@]12CCCCC=C1N(Cc1ccccc1)C(=O)[C@H](CC(=O)NCc1ccc(C)o1)C2	42.5% (inactive)
CC(C)(C)OC(=O)NCCCCCNC(=O)c1[nH]cnc1C(=O)Nc1nccs1	-8.09% (inactive)
CCOC(=O)c1cc(C)nc(S(C)(=O)=O)c1C#N	-106% (active)
N#Cc1ccc(-c2ccc(Cl)cc2)nc1Oc1ccc(F)cc1	30% (inactive)
CCOC(=O)Nc1ccc(NC(=O)OCC)cc1	0.929% (inactive)
Cc1ccc(C(=O)Nc2ccccc2-c2ccccc2)cc1S(=O)(=O)Nc1ccccc1	-69.2% (active)
Cc1nn(-c2ncccn2)c2c1C(=O)CC(C)(C)C2Br (stereo not given)	-64.8% (active)
CCN(CC)CCCNC(=O)Cn1cnc2sc(C)c(S(=O)(=O)N3CCN(c4ncccn4)CC3)c2c1=O	18.1% (inactive)
CSc1ccccc1-c1nnc(-c2ccc(Cl)cc2)o1	-6.95% (inactive)
CCOC(=O)[C@]12CCCC=C1N(CCC1=CCCCC1)C(=O)[C@H](CC(=O)N1CCSCC1)C2	15.1% (inactive)
COc1ccc([C@H]2C[C@@H](n3cc(COC(=O)c4ccccc4)nn3)[C@H](O)CN2C(=O)c2cccs2)cc1	3.71% (inactive)
O=C(Nc1ccc(N2CCCCC2)cc1)c1cc(S(=O)(=O)N2CCOCC2)ccc1F	-27.8% (inactive)
COc1ccc(NC(=O)CSc2nnnn2-c2cccc(OC)c2)cc1	-9.12% (inactive)
O=C(CSCc1ccc(Br)cc1)Nc1ccc(S(=O)(=O)N2CCCCCC2)cc1	23.8% (inactive)
Cc1ccc(-c2csc(NC3OC(=O)c4ccccc43)n2)cc1 (stereo not given)	-99% (active)
O=C(c1cccs1)C1C(c2ccc(Br)cc2)NC(=S)NC1(O)C(F)(F)F (stereo not given)	-6.17% (inactive)
CC(=O)c1c(C)[nH]c(C(=O)COC(=O)c2cccc(S(=O)(=O)N(C)c3ccccc3)c2)c1C	-12.5% (inactive)
O=C(Nc1ccc(C(=O)N2CCOCC2)cc1)Nc1cccc(C(F)(F)F)c1	-10.3% (inactive)
COc1ccc(-c2csc(C(O)c3cccc(Cl)c3)n2)cn1 (stereo not given)	-7.83% (inactive)
CCOc1ccc2nc(N3CCCN(C(=O)Nc4ccccc4C)CC3)c(C#N)cc2c1	-14.3% (inactive)
CC(=NNC(N)=O)C1CC2CCC1CC2 (stereo not given)	-5.84% (inactive)
CO[C@@H]1CN(C)C(=O)c2cc(NC(=O)Nc3cc(F)ccc3F)ccc2OC[C@H](C)N(C(=O)c2ccccn2)C[C@@H]1C	11% (inactive)

SMILES	activity change
COc1ccc(/C(C)=N\NC(=O)c2ccc(-c3ccccc3)cc2)c(F)c1	7.94% (inactive)
CCOC(=O)CC1COCCN1C(=O)c1cc(COc2ccc(F)c(F)c2)on1 (stereo not given)	64.4% (inactive)
O=C(Nc1ccc(Cl)cc1)C1Cc2c(-c3ccc4c(c3)OCO4)ccnc2O1 (stereo not given)	-19.5% (inactive)
O=S1(=O)C=C(SCCN2CCCC2)c2ccccc21	-84.4% (active)
CC(=O)c1cccc(NC(=O)COc2ccc(S(=O)(=O)N3CCOCC3)cc2)c1	-9.57% (inactive)
CCOc1ccc(OCc2ccc(C(=O)N(C)c3ccccc3)o2)cc1	-7.29% (inactive)
Cc1c(OC(C)C(=O)N[C@@H](Cc2ccccc2)C(=O)O)ccc2c3c(c(=O)oc12)CCCC3 (stereo not given in full)	11.6% (inactive)
O=C(NCCCN1CCOCC1)c1cn(-c2ccccc2)nc1-c1ccc(F)cc1	-7.44% (inactive)
C[C@@H]1CN([C@@H](C)CO)C(=O)CCCn2nncc2CO[C@H]1CN(C)C(=O)Nc1ccc(C(F)(F)F)cc1	-7.03% (inactive)
COc1ccc(-c2nn(-c3ccccc3)cc2/C=C\C(=O)N2CCOCC2)cc1[N+](=O)[O-]	-9.66% (inactive)
COc1cccc2c1C(=O)c1c(O)c3c(c(O)c1C2=O)CC(O)(C(C)=NNC(=O)c1ccc(Cl)c(Cl)c1)CC3OC1CC(N)C(O)C(C)O1 (stereo not given)	-101% (active)
O=C1/C(=C\c2cccnc2)CN(Cc2ccccc2)C/C1=C\c1cccnc1	-107% (active)
COc1ccc2nc(C)cc(Nc3cccc(C(=O)O)c3)c2c1	10.8% (inactive)
Cc1ccc(NC(=O)Cn2c(C)csc2=O)cc1	-15.7% (inactive)
COc1cc(OC)nc(S(C)(=O)=O)n1	-95.5% (active)
N#C/C(=C\c1ccc(-c2cccc([N+](=O)[O-])c2)o1)C(=O)NCCN1CCOCC1	-79.4% (active)
CCCCN1C[C@H](c2ccc(Br)cc2)[C@@H](CC(=O)Nc2ccc(Br)cc2)C1=O	-5.58% (inactive)
COc1ccc(Cn2c(C)c(C)c(C#N)c2NC(=O)Nc2ccc(F)cc2)cc1	31.5% (inactive)
Cc1noc(C)c1S(=O)(=O)N(C)C[C@H]1Oc2c(NC(=O)Nc3ccc4c(c3)OCO4)cccc2C(=O)N([C@H](C)CO)C[C@@H]1C	5.23% (inactive)
CC(OC(=O)c1cccnc1Cl)C(=O)NC1CCCCC1 (stereo not given)	-3.91% (inactive)
COc1ccc2sc(-c3ccccc3OC)c(-c3ccc(OCCN4CCCC4)cc3)c2c1	-51% (active)
COc1cccc(NC(=O)Nc2ccc(F)cc2)c1	-27.3% (inactive)
Cc1cccc(C(=O)OCC(=O)Nc2sccc2C(N)=O)c1C	-7.19% (inactive)

SMILES	activity change
CC(C)(C)NC(=O)c1cc(NC(=O)c2ccco2)cc(NC(=O)c2ccco2)c1	3.33% (inactive)
COc1ccccc1NC(=O)c1cc(Cl)nc2ccccc12	46.4% (inactive)
C[C@H](O)[C@@H]1C(=O)N2CCc3ccc(N4CCOCC4)cc3[C@@H]2C[C@@H]1N(C)C(=O)C(C)(C)C	0% (inactive)
Cc1nn(C(C)C(=O)NCCC2=CCCCC2)c(=O)c2nn(-c3ccccc3)c(C)c12 (stereo not given)	14.5% (inactive)
Cc1ccc(C(=O)N2CCCc3ccccc32)c(Cl)c1	64.5% (inactive)
O=C(CSc1ncn[nH]1)Nc1nsc(-c2ccccc2)n1	10.9% (inactive)
Cc1ccc(COc2ccc(/C=N/NC(=O)CN3CCCCC3)cc2)cc1	-51.4% (active)
CCOC(=O)c1ccc(COC(=O)c2cc(=O)[nH]c3ccccc23)o1	-68.1% (active)
CC1=C(C(=O)Nc2cccc(C(=O)NCC(C)c3ccccc3)c2)SCCO1 (stereo not given)	24.1% (inactive)
NC(=O)C1CCN(C(=O)COc2cccc3cccnc23)CC1	0.882% (inactive)
O=[N+]([O-])c1ccc2c(c1)C(O)n1nc(-c3ccccc3)nc1S2 (stereo not given)	-8.59% (inactive)
Cc1ccc(C(=O)NCCc2nnc(SCC(=O)Nc3cccc(C(=O)O)c3)n2C)cc1	3.07% (inactive)
COc1ccc(-c2cc(C(F)(F)F)nc(S(C)(=O)=O)n2)cc1OC	-105% (active)
CCCc1cc(=S)n2c([nH]c3ccccc32)c1C#N	-9.7% (inactive)
O=C(Nc1c(Br)cc2c(c1Br)Cc1ccccc1-2)C(F)(F)F	17.9% (inactive)
CCCCn1nnnc1NCc1cc(OC)c(OC)c(OC)c1	25.2% (inactive)
CSCCC(NC(=O)COc1ccccc1)C(=O)OCc1ccc(Cl)cc1 (stereo not given)	6.8% (inactive)
CN(C(=O)c1cccc(NC(=O)Cc2cccc(NC(=O)C3CCCN(C(=O)C4CC4)C3)c2)c1)C1CCC1 (stereo not given)	0% (inactive)
COCCn1cnnc1SCC(=O)Nc1cccc(S(=O)(=O)N2CCCCC2)c1	5.3% (inactive)
O=S1(=O)CCC(NC(=S)SCc2ccccc2Br)C1 (stereo not given)	-69% (active)
O=C(C(Cl)Cl)N1CCN(c2ccccn2)CC1	1.16% (inactive)
NC(=O)C1(Nc2ccc([N+](=O)[O-])cc2)CCCC1	-4.02% (inactive)
C[C@H]1CN(c2ccc(Br)cc2)C(=O)[C@@H]1CC(=O)Nc1ccc(Br)cc1	3.7% (inactive)

SMILES	activity change
COc1ccc(C(=O)NCC2CCCO2)cc1S(=O)(=O)NCc1ccc(Cl)cc1 (stereo not given)	-8.62% (inactive)
COc1cc(C(=O)NCC2(c3ccccc3)CCCC2)ccc1OC(C)C	-0.814% (inactive)
CCN1C(=O)CS/C1=N\c1nccs1	-5.9% (inactive)
CCCc1nc2oc3c(=O)[nH]cnc3c2c2c1COC(C)(C)C2	17.7% (inactive)
COc1ccc(-c2cc(C(=O)N/N=C/c3cccnc3)c3ccccc3n2)c(OC)c1	-5.72% (inactive)
O=C1CSC(c2ccc(Cl)cc2)N1 (stereo not given)	0% (inactive)
Cc1cc2c3ccccc3[nH]c(=O)n2n1	-25.1% (inactive)
Cc1cccc(NC(=O)CSC(N)=O)c1C	-90.9% (active)
O=S1(=O)CCN(C2CCCCCCCCCCC2)CC1	26.7% (inactive)
COc1ccc(CCNC2=C(Cl)C(=O)N(Cc3ccccc3)C2=O)cc1OC	-67.7% (active)
Cc1ccc(N2C(=O)CC(N3CCSCC3)C2=O)c(C)c1 (stereo not given)	9.43% (inactive)
CCOC(=O)c1ccc2c(c1)nc(C)n2CC	-16.9% (inactive)
Cn1c(=O)c2cc(NC(=O)NCCc3cccs3)ccc2n1Cc1cccc(C(F)(F)F)c1	1.3% (inactive)
CCOC(=O)N1CCN(C(=O)CSc2nc(=O)n3cccc(C)c3n2)CC1	-6.68% (inactive)
COc1ccc(OCC(=O)Nc2ccc(N3CCC(C)CC3)cc2)cc1	2.27% (inactive)
CCn1c(NCCc2ccc(OC)c(OC)c2)nc2c1c(=O)n(C)c(=O)n2C	5.08% (inactive)
CCCCOc1ccc(Cl)cc1CSc1nncn1N	-10.2% (inactive)
O=C(CSc1ccccc1F)NC1CCS(=O)(=O)C1 (stereo not given)	-10.4% (inactive)
COc1ccc(NC(=O)CC2SC(N3CCCCC3)=NC2=O)cc1OC (stereo not given)	3.71% (inactive)
COc1ccc(-c2c(C#N)cnc(C)c2C)c(O)c1OC	-20.7% (inactive)
CNc1ccc([N+](=O)[O-])cc1C(=O)O	12.5% (inactive)
